# Screens as filed in PubChem.
# KDM5B inh: KDM5B demethylase inhibition; Q9UGL1; KDM5B demethylase, FDH-coupled NADH fluorescence (FDH is formaldehyde dehydrogenase); 220,000 compounds, 2.6% hits; Potency, µM (series often up to 57.7 µM), most hits filed as inhibitors; note: potency is the fitted concentration of half-maximal effect; 0% is about no effect; nearly all actives have a fitted effect of over 70% in size
#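 Measured: NADH fluorescence change, 30 min, RT. System: KDM5BΔAP 200 nM final, H3K4me3 peptide, α-KG, Fe(II), ascorbate, NAD⁺ plus FDH, pH 7.5 HEPES. Compounds: titrated, 10 min pre-incubation with enzyme.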
# SNCA expr inhib: inhibitors of alpha-synuclein (SNCA) gene expression | HEK-293 SNCA-luciferase knock-in, luminescence, 24 h | Potency, µM (doses to about 57.2 µM), for the others: at the top dose activity change, negative = inhibition, most hits filed as inhibitors | 140,000 compounds, 0.17% hits;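 note: potency is the fitted concentration of half-maximal effect; plate controls were DMSO cells for no effect and cell-free wells for full effect; nearly all actives have a fitted effect of over 45% in size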
# SNCA viab count: counter-screen for SNCA expression inhibitors: cell viability; AID 1671193; HEK-293-SNCA-luc viability, GF-AFC fluorescence, 24 h; 150,000 compounds, 0.12% hits; Potency, µM (titrated, usually from 57.1 µM), for inactives: at the top dose activity change, negative = cytotoxicity, actives largely listed as cytotoxic;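 note: potency is the fitted concentration of half-maximal effect; 0% = DMSO-treated cells and -100% = medium-only wells without cells; nearly all actives have a fitted effect of over 30% in size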
#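 Cytotoxicity counterscreen: after 24 h compound treatment of genome-edited SNCA-luciferase HEK-293 cells, live-cell protease substrate GF-AFC read by fluorescence after 30 min; activity scaled between DMSO (0%) and medium-only (-100%), curves Hill-fitted.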
# IP6K1 inhibitor: blocks human inositol hexakisphosphate kinase 1; Q92551; IP6K1 kinase, ADP-Glo luminescence, 2 h; active compounds read low; activity change, % (series mostly up to about 58 µM); 140,000 compounds, 0.81% hits; in the data active = activity change below about -25%; note: % is set by controls: 0 for no effect and ±100 for the full control effect
# Target sequence (Q92551 whole entry, looked up): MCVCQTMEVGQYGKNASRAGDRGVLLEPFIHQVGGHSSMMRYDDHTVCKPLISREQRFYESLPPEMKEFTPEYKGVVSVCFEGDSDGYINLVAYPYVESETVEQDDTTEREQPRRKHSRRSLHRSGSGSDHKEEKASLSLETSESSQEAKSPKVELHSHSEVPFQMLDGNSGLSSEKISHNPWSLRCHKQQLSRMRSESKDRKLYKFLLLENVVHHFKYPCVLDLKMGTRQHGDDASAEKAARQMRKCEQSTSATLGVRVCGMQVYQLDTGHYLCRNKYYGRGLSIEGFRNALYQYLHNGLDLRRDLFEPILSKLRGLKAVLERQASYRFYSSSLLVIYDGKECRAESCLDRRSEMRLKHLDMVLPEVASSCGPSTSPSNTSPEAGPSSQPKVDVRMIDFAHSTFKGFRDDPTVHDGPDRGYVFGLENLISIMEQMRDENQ
#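 ADP-Glo luminescence measures ADP made by human IP6K1 during a 2 h RT reaction with ATP/IP6 (mix at 1.3 mM/130 uM); top library doses 57.5 and 19.1 uM final.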
# * hit, by the source's call; i = inactive; ? = inconclusive; · = no result given; [ ] = another dose, or the depositor's remark. Most compounds without a hit are left out; they make up all but 2.9% or so of the library. Unless noted, calls come from the whole dose curve; as a rule, active = well fitted curve in the direction sought with a large enough effect; inconclusive = small, poorly fitted or top-dose-only effect, or another doubt; inactive = no such curve, though single readings can be large; an effect the other way counts as inactive or inconclusive.
SMILES,KDM5B inh,SNCA expr inhib,SNCA viab count,IP6K1 inhibitor
COc1ccc(-c2nnc(SCc3nc4ccccc4o3)o2)cc1,i,·,·,·
CN(CC1CCOCC1)C(=O)NCc1ccco1,i,-3%,-1%,24
COc1cccc(-c2cc3c(=O)n(CCNC(=O)c4ccc(Cl)cc4)ccn3n2)c1,?,4%,2%,-7
COc1ccc(-c2ccc3c(c2)C(=O)N2C[C@@H](NS(=O)(=O)c4ccc(F)cc4)C[C@H]2C(=O)N3)c(OC)c1,35µM*,?,?,0
NC(=O)CO[C@@H]1CO[C@H]2[C@@H]1OC[C@@H]2NC(=O)Nc1cccc2ccccc12,28µM*,-16%[87.6 µM],4%[87.6 µM],-13
c1cc(Cn2ccc3c(N4CCOCC4)nc(-c4cncnc4)cc32)ccn1,i,-2%[87.6 µM],-6%[87.6 µM],0
O=C(c1ccc2cncn2c1)N1CCOCC1,?,-9%[87.6 µM],1%[87.6 µM],-5
O=C(NCCC1CCN(C(=O)Nc2ccccc2F)CC1)c1cccs1,i,39%,7%,-6
NC(=O)C1CCN(c2cc(-c3noc([C@@H]4CCCN4Cc4ccc(Cl)cc4)n3)ccn2)CC1,32µM*,11%,-9%,7
Cc1cccc(C)c1OCc1cc(=O)n2c(-c3ccccc3)csc2n1,i,-4%,6%,-11
Cn1ccc2c(C(=O)NCCC(N)=O)nc(-c3ccccc3)cc21,32µM*,-12%[87.6 µM],-3%[87.6 µM],-10
CC(=O)Nc1cccc(-c2nccc3c(=O)cc(-c4ccncc4)oc23)c1,?,1%[87.6 µM],-4%[87.6 µM],-15
COC[C@@H]1CN(c2cnccn2)C[C@H]1C(=O)NCc1ccco1,25µM*,-18%,16%,12
O=C(NCc1cccnc1)c1nc(-c2cccc(C(F)(F)F)c2)c2cnccn12,28µM*,14%,5%,12
O=C(c1cnn2ccccc12)N1CCC(Cc2cccc(CO)c2)C1 (centres undefined),28µM*,?,2%,-17
Cc1cc(-c2nc(C3CCOC3)no2)c2ccccc2n1 (centres undefined),28µM*,4%,0%,-5
O=C(NCCc1ccccc1)N1CC(Oc2ccccc2-c2nc(-c3ccccc3)no2)C1,25µM*,-2%,-25%,17
CN1CCOc2c(C(=O)NCc3cccnc3)cc(-c3ccccc3)cc21,28µM*,-18%[87.6 µM],-26%[87.6 µM],-14
COc1ccccc1OCC(=O)c1ccc2c(c1)N(CCCC(=O)NCC1CCCO1)C(=O)CO2 (centres undefined),?,4%,-16%,1
COc1ccccc1-c1cc(C(=O)NCCc2ccc(Cl)cc2)nc2c1cnn2C,79µM*,23%,-1%,-5
CCOC(=O)COc1ccc(C)cc1C(=O)c1ccn2nc(-c3ccccc3)cc2n1,i,·,·,·
Cn1cc(CNc2ccc(-c3nc(CCCc4ccccc4)no3)cn2)cn1,32µM*,115%,2%,10
COc1ccc(C(=O)Nc2ncc(-c3cccc(N(C)C)c3)c3c2OCC3)cc1,?,3%[87.6 µM],-11%[87.6 µM],13
O=C1Nc2ccc(-c3ccsc3)cc2C(=O)N2C[C@@H](NS(=O)(=O)c3ccc(F)cc3)C[C@@H]12,?,-11%,-5%,-5
CCSc1ncc(-c2c(-c3ccccc3)ncn2CC[C@@H](C)CO)cn1,14µM*,0%,-23%,10
SMILES,KDM5B inh,SNCA expr inhib,SNCA viab count,IP6K1 inhibitor
COCC(=O)Nc1ccc(-c2noc([C@@H]3CCCN3Cc3cc4ccccc4o3)n2)cn1,32µM*,-7%[87.6 µM],-5%[87.6 µM],19
COCCCn1c(=O)c(C(=O)NCc2ccccc2F)nc2cccnc21,·,7%,-1%,1
CN(C)c1ccc(-c2nc(C3CC(=O)N(c4ccc(F)cc4)C3)no2)cc1 (centres undefined),32µM*,9%,5%,-3
COc1ccccc1N1CCCc2ncc(C(=O)NCCc3ccccc3)cc21,?,1%[87.6 µM],2%[87.6 µM],-1
COc1ccc(-c2cc(C(=O)NCc3cc(C)on3)c3c(c2)N(C)CCO3)cc1OC,35µM*,10%[87.6 µM],-12%[87.6 µM],-22
C=CCn1cc2c3c(cccc31)[C@H](CC(C)C)N[C@H](C(=O)NCCC)C2,?,?,-25%[87.6 µM],16
Cc1cccc(NC(=O)Cn2ccn3nc(-c4ccccc4)c(CO)c3c2=O)c1,?,0%,-6%,6
CC(=O)N1Cc2ccccc2CC2(CCCN2CC2CCCC2)C1 (centres undefined),?,19%,-19%,-11
C[S+](=O)([O-])Nc1cccc(-c2cc3c(ccn3Cc3cccnc3)c(C3=CCOCC3)n2)c1,?,4%,8%,-10
COc1ccc(CCNC(=O)c2cc3n(n2)CC(c2ccc4c(c2)OCO4)OC3)cc1OC (centres undefined),28µM*,-6%,?,-8
CCC1CCc2sc(C(=O)NCCC(C)C)cc2C1 (centres undefined),i,·,·,·
O=Cc1ccc(-c2cncc(C(=O)O)c2)cc1,100µM*,16%[87.6 µM],5%[87.6 µM],-18
CCCCCC(=O)Nc1nc2c(s1)C[C@@H]1[C@](C)(CO)[C@H](O)CC[C@@]1(C)[C@@H]2CC(=O)N[C@H](C)c1ccccc1,i,2%,-20%,-2
Cn1ccc2c(C(=O)NCc3cccnc3)nc(-c3ccccc3)cc21,32µM*,0%[87.6 µM],1%[87.6 µM],-3
COCCNC(=O)C(NC(=O)c1ccccc1)C1CCN(C(=O)C2CC2)CC1 (centres undefined),18µM*,35%,5%,13
O=C(Cc1c[nH]c2ncc(-c3cccc(F)c3)cc12)NCc1cccnc1,?,-27%[87.6 µM],-14%[87.6 µM],-3
Cc1ccc(N2CCN(C(=O)CCc3ccnc(N4CCOCC4)c3)CC2)cc1,i,3%,-4%,19
Cc1ccc(C(=O)N2CCC3(CC2)[C@H](O)C[C@@H]3O)cc1N1CCNC1=O,i,-7%,-9%,1
COc1ccc(CNC(=O)c2ccc(-c3ccc(N4CCSCC4)nc3)cc2)cc1OC,?,9%,9%,-4
c1ccc(CN2CCn3c(nnc3C3CCNCC3)C2)cc1,100µM*,3%[87.6 µM],4%[87.6 µM],-9
CC(C)C(=O)Nc1cccc(NC2=NS(=O)(=O)c3ccccc32)c1,i,2%,-1%,18
CCC(C)NC(=O)CSc1nc(C2CC2)nc(C)c1C(C)=O (centres undefined),i,·,·,·
CN(C)c1ccc(C(=O)C(=O)c2ccccc2)cc1,i,·,·,·
C[C@@H](NC(=O)C[C@@H]1c2nc(-c3cccnc3)sc2C[C@@H]2[C@](C)(CO)[C@H](O)CC[C@]21C)c1ccccc1,32µM*,-3%,-6%,-4
O=C(COc1ccccc1)N[C@H]1CO[C@H]2[C@@H]1OC[C@@H]2Nc1nccc(-c2cccs2)n1,28µM*,7%,0%,-5
CC(C)(C)NC(=O)NCc1nnc2n1C(C(=O)NCc1ccccn1)CC2 (centres undefined),·,4%,-2%[12.5 µM],17
CC(=O)Nc1cc(C(=O)N(C)Cc2ccco2)c2ccc(C)nc2c1,?,16%,2%,11
CC1(CCCCc2ccccc2)COc2ccc(C(=O)NC3CC3)cc2N1 (centres undefined),28µM*,-29%[87.6 µM],-4%[87.6 µM],5
COC(=O)[C@@H]1Cc2nc[nH]c2CN1Cc1ccc(Cl)cc1,32µM*,-14%[87.6 µM],-1%[87.6 µM],1
